Data reported in PubChem BioAssay AID2284182 (EPA ToxCast).
Inconclusive results are not listed. Activity calls are given as the source filed them. The calls were made as follows: active = hit-call score of the fitted dose curve at least 0.9, where 1 is the maximum; inconclusive = response in the unintended direction; inactive = score below 0.9.

Biological target: human Serotonin Receptor 5-HT7 Agonism, HTR7 (gene 3363) (UniProt P34969)
Experiment: ERF_FR_GPCR_hHTR7: Eurofins (ERF) G Protein-Coupled Receptor (GPCR) Radioligand Binding LeadHunter Assay for human Serotonin Receptor 5-HT7 Agonism
Experimental: ERF_FR_GPCR_hHTR7 is a biochemical, single-readout assay that uses extracted gene-proteins in a cell-free assay. Measurements were taken 2 hour after chemical dosing in a 96-well plate. See 5-HT7 Human Serotonin GPCR Binding (Agonist Radioligand) Assay, Cerep.ERF_FR_GPCR_hHTR7 is an assay component calculated from the ERF_FR_GPCR_hHTR7 assay. It is designed to measure radioligand binding using a type of binding reporter as detected by scintillation counting with radiometry technology.Data from the assay component ERF_FR_GPCR_hHTR7 was analyzed at the assay endpoint, ERF_FR_GPCR_hHTR7, in the positive analysis fitting direction relative to DMSO as the negative control and baseline of activity. Using a type of binding reporter, gain-of-signal activity can be used to understand changes in binding as they relate to gene HTR7. To generalize the intended target to other relatable targets, this assay endpoint is annotated to the gpcr intended target family, where the subfamily is serotonin.
Human cells are incubated for 120 minutes at room tempreture with [3H]LSD ligand (2.3 nM) and serotonin as control inhibitor. Test Sample Requirements: Minimum for 1) Screen: 60 ul of 10 mM stock -OR- 1 mg (pre-weighed) for 10 uM final testing. 2) Dose Response: 90 ul of 10 mM stock -OR- 1 mg (pre-weighed) for a top concentration at 10 uM.

Sequence of human Serotonin Receptor 5-HT7 Agonism, HTR7 (gene 3363) (P34969 whole entry, looked up): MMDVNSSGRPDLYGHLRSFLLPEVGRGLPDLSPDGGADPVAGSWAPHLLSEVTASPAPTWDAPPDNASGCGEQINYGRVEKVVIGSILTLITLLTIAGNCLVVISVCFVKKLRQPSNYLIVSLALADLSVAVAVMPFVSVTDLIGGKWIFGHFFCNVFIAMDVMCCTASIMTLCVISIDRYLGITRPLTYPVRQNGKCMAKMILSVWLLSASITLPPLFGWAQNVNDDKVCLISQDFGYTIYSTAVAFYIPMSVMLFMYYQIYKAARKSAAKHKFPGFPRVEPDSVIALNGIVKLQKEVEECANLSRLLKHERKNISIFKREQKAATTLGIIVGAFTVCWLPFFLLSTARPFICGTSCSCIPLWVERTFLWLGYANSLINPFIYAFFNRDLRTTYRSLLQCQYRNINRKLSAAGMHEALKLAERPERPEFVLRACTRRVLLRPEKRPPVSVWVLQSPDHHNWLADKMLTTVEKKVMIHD

SMILES | AC50
O=C(/C=C/c1ccc(O)cc1)CC(=O)/C=C/c1ccc(O)cc1 | 1.75 µM (active)
